Some structures have more than one record in an assay (separate samples or runs), and their calls can disagree. Calls of active or inactive are those of the source. How the source made its calls: active means hit-call score of the fitted dose curve at least 0.9, where 1 is the maximum; inactive means score below 0.9.

A short description of this assay: ATG_TGFb_CIS: Attagene CIS-FACTORIAL HepG2 Assay for human Transforming Growth Factor (TGF) (AID 2282967). The following applies: HepG2 Attagene CIS TGFb reporter, mRNA transcription; actives raise or lower the signal. As to the method:
ATG_CIS is a cell-based, multiplexed-readout assay that uses HepG2, a human liver cell line, with measurements taken at 24 hours after chemical dosing in a 24-well plate.ATG_TGFb_CIS is one of 52 assay component(s) measured or calculated from the ATG_CIS assay. It is designed to make measurements of mRNA induction, a form of inducible reporter, as detected with fluorescence intensity signals by Reverse transcription polymerase chain reaction (RT-PCR) and Capillary electrophoresis technology.Data from the assay component ATG_TGFb_CIS was analyzed into 1 assay endpoint. This assay endpoint, ATG_TGFb_CIS, was analyzed with bidirectional fitting relative to DMSO as the negative control and baseline of activity. Using a type of inducible reporter, measures of mRNA for gain or loss-of-signal activity can be used to understand the reporter gene at the transcription factor-level as they relate to the gene TGFB1. Furthermore, this assay endpoint can be referred to as a primary readout, because this assay has produced multiple assay endpoints where this one serves a reporter gene function. To generalize the intended target to other relatable targets, this assay endpoint is annotated to the growth factor intended target family, where the subfamily is transforming growth factor beta.
Human liver HepG2 cells are transiently transfected with multiple reporter transcription units (MRTUs) in 6-well plates using FuGene 6 reagent (Roche; 3 ml FuGene/1 mg DNA). The MRTU constructs are regulated by a cis-regulating element (promoter). […] A major difference between the CIS and TRANS system is that in CIS activities of endogenous TFs are measured, whereas the TRANS assay evaluates changes in activities of exogenous, chimeric NR-Gal4 proteins. […] At the end of 24 hour incubation, total RNA was isolated using TriZol reagent (Invitrogen). The isolated RNA is then reverse-transcribed using oligo(dT) primer and Mo-MLV reverse transcriptase (Invitrogen) with DNAse I (Ambion) treatment for 30 min. The one-tenth of the produced cDNA was amplified by PCR using Taq DNA polymerase (Invitrogen) and two reporter sequence-specific primers. The PCR products were fluorescently labeled by primer extension with 6-arboxyfluorescein (6-FAM) 5'-labeled reporter sequence-specific primer (2 min at 95 C, 20 s at 68 C and 10 min at 72 C) and these products were digested with 5U of HpaI (New England Biolabs) for 2h at 37 C. The fragments were purified using Qiaquick PCR columns (Qiagen), analyzed on an ABI 3130xL genetic analyzer (Applied Biosystems) with peak positions identified by using a set of X-rhodamine (ROX)-labeled MapMarker1000 molecular weight standards (BioVentures). The raw capillary electrophoresis data was processed using Attagraph software (Attagene).
For the compound `CC(C)(C)C(O)C(Oc1ccc(Cl)cc1)n1cncn1` (stereo not given), the outcome was inactive.
Still for that read-out and setting: in the case of `O=C(O)CCCOc1ccc(Cl)cc1Cl` it was “inactive”.
The same measure, in the same setting: the same measure for `CCS(=O)(=O)c1cccnc1S(=O)(=O)NC(=O)Nc1nc(OC)cc(OC)n1`: “inactive”; for `CC1(C)C(C=C(Cl)Cl)C1C(=O)OC(C#N)c1ccc(F)c(Oc2ccccc2)c1` (stereo not given): “inactive”; for `O=C1c2ccccc2C(=O)N1SC(Cl)(Cl)Cl`: “inactive”.
Turning to `CCCN(CCOc1c(Cl)cc(Cl)cc1Cl)C(=O)n1ccnc1`, the compound was called inactive.
The same measure, in the same setting: in the case of `COP(=O)(OC)OC=C(Cl)Cl` it was “inactive”.
Take `Oc1ccc(Cl)cc1Cc1ccccc1`: the result was inactive.
On the same count and under the same terms, the same measure for `CN1CSC(=S)N(C)C1`: “inactive”.
Turning to `Cc1cc(C)nc(NC(=O)NS(=O)(=O)c2ccccc2C(=O)OC2COC2)n1`, the outcome was inactive.
The same measure, in the same setting: in the case of `ClC1C(Cl)C(Cl)C(Cl)C(Cl)C1Cl` (stereo not given) it was “inactive”; in that of `O=[N+]([O-])/N=C1\NCCN1Cc1ccc(Cl)nc1`, “inactive”.
On to `C[C@H]1[C@H](c2ccc(Cl)cc2)SC(=O)N1C(=O)NC1CCCCC1`, for which the result was inactive.
On to `CNC(=O)CSP(=S)(OC)OC`, for which the result was inactive.
With `O=S(=O)(O)C(F)(F)C(F)(F)C(F)(F)C(F)(F)C(F)(F)C(F)(F)C(F)(F)C(F)(F)F`, the AC50 is 62.2 µM (active) [middle of 9 runs] and the compound was called inactive.
Turning to `COc1cc(OC)nc(NC(=O)NS(=O)(=O)c2cc(NC=O)ccc2C(=O)N(C)C)n1`, the compound was classed as inactive.
The same measure, in the same setting: the same measure for `COP(=S)(OC)Oc1ccc([N+](=O)[O-])cc1`: “inactive”.
Same read-out and setting: the same measure for `CC(C)(C)C(O)/C(=C\c1ccc(Cl)cc1Cl)n1cncn1` (stereo not given): “inactive”; for `CCC(C)(C)C(=O)OC1=C(c2ccc(Cl)cc2Cl)C(=O)OC12CCCCC2`: “inactive”.
On to `O=S1OCC2C(CO1)C1(Cl)C(Cl)=C(Cl)C2(Cl)C1(Cl)Cl` (stereo not given), for which the compound was classed as inactive.
Consider `CC[C@H](C)[C@H]1O[C@]2(C=C[C@@H]1C)C[C@@H]1C[C@@H](C/C=C(\C)[C@@H](O[C@H]3C[C@H](OC)[C@@H](O[C@H]4C[C@H](OC)[C@@H](O)[C@H](C)O4)[C@H](C)O3)[C@@H](C)/C=C/C=C3\CO[C@@H]4[C@H](O)C(C)=C[C@@H](C(=O)O1)[C@]34O)O2` (tested in a mixture with another compound), for which the result was inactive.
As to `CCOc1nc(NC)nc(NC(=O)NS(=O)(=O)c2ccccc2C(=O)OC)n1`, the compound was called inactive.
The same measure, in the same setting: the same measure for `CCN(CC)C(=O)SCc1ccc(Cl)cc1`: “inactive”; for `N#Cc1c(Cl)c(Cl)c(Cl)c(C#N)c1Cl`: “inactive”; for `CCOC1Oc2ccc(OS(C)(=O)=O)cc2C1(C)C` (stereo not given): “inactive”.
With `O=C(O)COc1ccc(Cl)cc1Cl`, the compound was classed as inactive.
Take `CC1(c2ccc(Oc3ccccc3)cc2)OC(=O)N(Nc2ccccc2)C1=O` (stereo not given): the compound was called inactive.
`CNC(=O)/C=C(\C)OP(=O)(OC)OC`: the compound was classed as inactive.
The same measure, in the same setting: in the case of `Clc1ccccc1-c1nnc(-c2ccccc2Cl)nn1` it was “inactive”.
`C#CCN1C(=O)COc2cc(F)c(N3C(=O)C4=C(CCCC4)C3=O)cc21`: the compound was called inactive.
For the compound `COC(=O)c1ccccc1CS(=O)(=O)NC(=O)Nc1nc(OC)cc(OC)n1`, the call was inactive.
As for `CCOCN(C(=O)CCl)c1c(C)cccc1CC`, the outcome was inactive.
Still for that read-out and setting: the same measure for `[2H]C1([2H])[n+]2ccccc2-c2cccc[n+]2C1([2H])[2H]`: “inactive”; for `CCC(C)(NC(=O)c1cc(Cl)c(C)c(Cl)c1)C(=O)CCl` (stereo not given): “inactive”; for `CCCN(CCC)c1c([N+](=O)[O-])cc(C(F)(F)F)cc1[N+](=O)[O-]`: “inactive”.
As for `OCCOc1ccccc1`, the result was inactive.
As for `Cc1[nH]c(=O)n(C(C)(C)C)c(=O)c1Cl`, the AC50 is 28.7 µM (active).
For `COc1nn(CSP(=S)(OC)OC)c(=O)s1`, the compound was classed as inactive.
Turning to `COC(=O)c1ccccc1S(=O)(=O)NC(=O)N(C)c1nc(C)nc(OC)n1`, the outcome was inactive.

The values above are taken from PubChem BioAssay (EPA / NIEHS).
